Laboratory results from PubChem BioAssay AID588342 (National Center for Advancing Translational Sciences (NCATS), 2011).
The campaign covered roughly 360,000 compounds. About 25,000 (6.9%) were called active. A call without a number means that no potency is given here. Not shown: some 9% with an inconclusive outcome. Calls come from the whole dose curve; as a rule, active = well fitted inhibition curve with a large enough effect; inconclusive = small, poorly fitted or top-dose-only effect; inactive = flat fitted curve, though single readings scatter. Many of the other results were omitted from the sample, so actives are more common in it than they were.

target: Luciferin 4-monooxygenase (Photinus pyralis) (UniProt P08659); assay: qHTS profiling assay for firefly luciferase inhibitor/activator using purifed enzyme and Km concentrations of substrates (counterscreen for miR-21 project); conditions: purified FLuc, luminescence inhibition; series mostly up to 57.5 µM; note: nearly all actives have a fitted effect of over 55% in size
Summary of the method: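 Biochemical qHTS of compounds, final roughly 60 µM downward over six points, against 10 nM purified firefly luciferase using Km concentrations of substrates (10 uM D-luciferin, 10 uM ATP) in Tris acetate pH 7.5 buffer; luminescence output.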
Potency is the fitted concentration of half-maximal effect.

Chain of Luciferin 4-monooxygenase (Photinus pyralis) (P08659 whole entry, looked up): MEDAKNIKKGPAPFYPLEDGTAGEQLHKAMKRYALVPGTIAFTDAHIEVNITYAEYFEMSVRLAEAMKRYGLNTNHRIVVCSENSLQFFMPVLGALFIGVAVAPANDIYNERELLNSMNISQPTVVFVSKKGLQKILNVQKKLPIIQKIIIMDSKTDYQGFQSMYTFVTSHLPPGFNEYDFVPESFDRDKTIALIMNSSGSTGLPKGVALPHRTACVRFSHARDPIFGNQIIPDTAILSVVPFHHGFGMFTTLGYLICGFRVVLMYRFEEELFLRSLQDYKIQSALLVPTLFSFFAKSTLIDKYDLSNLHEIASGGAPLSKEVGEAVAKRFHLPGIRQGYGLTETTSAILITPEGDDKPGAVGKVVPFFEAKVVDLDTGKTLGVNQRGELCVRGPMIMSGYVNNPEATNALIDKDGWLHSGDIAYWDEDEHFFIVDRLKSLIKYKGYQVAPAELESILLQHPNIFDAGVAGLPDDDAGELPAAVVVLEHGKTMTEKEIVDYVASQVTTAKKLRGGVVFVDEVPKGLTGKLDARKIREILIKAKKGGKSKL

| Structure (SMILES) | Potency |
| --- | --- |
| Cc1ccc(C)c(S(=O)(=O)n2nc(C)c(S(=O)(=O)N3CCC(C)CC3)c2C)c1 | inactive |
| COC(=O)c1ccccc1NC(=O)Cn1c(=O)n(-c2cccc(C(F)(F)F)c2)c(=O)c2c(C)c(C)sc21 | inactive |
| Cc1cc(C)cc(NC(=O)c2cnc3sc(N4CCCC4)nn3c2=O)c1 | inactive |
| COc1cccc(C(=O)n2ccc(-c3cccs3)n2)c1 | 3.38 µM (active) |
| CN1/C(=C\C=C2\N=C(c3ccc(F)cc3)OC2=O)C(C)(C)c2ccccc21 | inactive |
| Cc1ccc(CCNC(=O)c2nnc(Cc3cccc(F)c3)o2)cc1 | inactive |
| COc1cccc(CN2CCc3nc(SCC(=O)Nc4ccccc4)[nH]c(=O)c3C2)c1 | inactive |
| Clc1ccc(-n2nnnc2-c2cnc(-c3ccccn3)nc2-c2cccs2)cc1 | inactive |
| NNC(=O)c1ccc(Cl)cc1Cl | inactive |
| CNc1nc2c(C)cccn2c(=O)c1C=Nc1ccc(OC)cc1 | 12 µM (active) |
| Cc1ccc(C(=O)OCC(=O)NCc2cc(C)c(O)c(C)c2)cc1S(=O)(=O)N1CCCCC1 | inactive |
| O=C(/C=C/c1ccc(N2CCOCC2)cc1)c1ccccc1 | 0.953 µM (active) |
| COc1ccc(S(=O)(=O)N2CCN(CC(=O)N3c4ccccc4CC3C)CC2)cc1OC (configuration not stated) | inactive |
| Fc1ccc(-n2ncc3c(Nc4ccc(Oc5ccccc5)cc4)ncnc32)cc1 | inactive |
| CCOCCCn1c(NN)nc2ccccc2c1=O | inactive |
| Cc1cc(=O)c2cc(C(=O)Nc3cccc(C)c3C)ccc2[nH]1 | inactive |
| COc1ccc(C)cc1N(C)C(=O)c1coc(=O)c2ccccc12 | inactive |
| CN(C)c1cc(N)c2ccccc2n1 (tested in a mixture with another compound) | inactive |
| CCc1ccc(-c2cc(C(=O)NCc3ccco3)c3ccccc3n2)s1 | 5.36 µM (active) |
| O=C(NCC1CCCO1)/C(=C\c1ccco1)NC(=O)c1ccccc1 (configuration not stated) | inactive |
| O=C(Nc1ccc(NC(=O)c2ccco2)c(Cl)c1)c1cccc([N+](=O)[O-])c1 | inactive |
| O=C(CC1N=C2c3ccccc3N=C(SCc3cccc(Cl)c3)N2C1=O)NCc1ccc2c(c1)OCO2 (configuration not stated) | inactive |
| Cc1cc(OC(=O)c2ccccc2Cl)ccc1N1C(=O)CCC1=O | 5.36 µM (active) |

| Structure (SMILES) | Potency |
| --- | --- |
| O=c1c2ccccc2n(Cc2cccc(Cl)c2)c(=O)n1Cc1ccccc1 | inactive |
| CN(Cc1ccccc1)CC(O)COc1ccc(CNCc2cc3ccccc3s2)cc1 (configuration not stated) | inactive |
| COc1cccc(-c2nnc(NC(=O)c3ccc(S(=O)(=O)N(CC(C)C)CC(C)C)cc3)o2)c1 | inactive |
| CCNC(=O)c1cc2n(n1)CCCN(Cc1ccc(C)cc1)C2=O | inactive |
| O=C(Nc1ccc(OC(F)(F)F)cc1)C1CCCN(S(=O)(=O)c2ccc(Br)s2)C1 (configuration not stated) | inactive |
| COc1cc([N+](=O)[O-])ccc1NC(=O)COC(=O)CCOc1ccc(C)cc1 | inactive |
| Cc1ccc(Cn2c(CNC(=O)Cc3cccc(C)c3)nc3cccnc32)cc1 | inactive |
| COc1ccc(CCNC(=O)c2cn(C)c3ccc(S(=O)(=O)N(C)C4CCCCC4)cc3c2=O)cc1OC | inactive |
| CCSc1nnc(-c2cc3c(s2)-c2ccccc2CC3)o1 | 10.7 µM (active) |
| CCc1ccccc1NC(=O)Cn1c(=O)n(CC2CCC(C(=O)NCCc3ccccc3)CC2)c(=O)c2ccccc21 (configuration not stated) | inactive |
| Cc1c(NC(=O)C(C)OC(=O)c2cc3c4ccccc4n(C)c3s2)c(=O)n(-c2ccccc2)n1C (configuration not stated) | inactive |
| CCOC(=O)N1CCN(C(=O)COC(=O)c2cccc(S(C)(=O)=O)c2)CC1 | inactive |
| O=C(Nc1ccc(C2CC2(Cl)Cl)cc1)c1cccc([N+](=O)[O-])c1 (configuration not stated) | 12 µM (active) |
| NS(=O)(=O)c1ccc(NS(=O)(=O)/C=C/c2ccccc2)cc1 | inactive |
| COc1ccc(NC(=O)c2cc(-c3cc(OC)c(OC)c(OC)c3)nc3ccccc23)c(OC)c1 | inactive |
| Cc1c(Cl)cccc1NC(=O)C1CCCN(C(=O)c2cnn(-c3ccccc3)c2-n2cccc2)C1 (configuration not stated) | inactive |
| Cn1nnnc1SCCNCc1ccc(Cl)c(Cl)c1 | inactive |
| NS(=O)(=O)c1ccc(NC(=O)/C=C/c2ccccc2Cl)cc1 | inactive |
| O=C(Nc1cn(-c2ccccc2)nc1-c1ccccc1)c1ccccc1 | 15.1 µM (active) |
| CCOC(=O)c1c(NC(=O)/C(C#N)=C/c2ccccc2)sc2c1CCC2 | inactive |
| CCOc1ccc(C2CC(=O)c3c([nH]c(C(=O)OCc4ccccc4)c3C)C2)cc1 (configuration not stated) | inactive |
| Cc1csc(NC(=O)C2CCN(S(=O)(=O)c3ccccc3)CC2)n1 | inactive |
| COc1cc(/C=N/NC(=O)c2ccoc2C)ccc1OCCN1CCCCC1 | inactive |

| Structure (SMILES) | Potency |
| --- | --- |
| Cc1c(C(=O)NC2CCCCC2)oc2ccccc12 | 15.1 µM (active) |
| Cc1ccc(S(=O)(=O)NCc2nc3nc(C)cc(C)n3n2)cc1 | inactive |
| Nc1nc(COC(=O)CCC(=O)c2ccc(Cl)cc2)nc(Nc2ccccc2)n1 | inactive |
| COc1cccc(-c2cc(C(=O)N3CCN(c4ccccc4OC)CC3)no2)c1 | inactive |
| Cc1ccc(C)c(N2CCN(C(=O)C3CCC(CNS(=O)(=O)c4cccs4)CC3)CC2)c1 (configuration not stated) | inactive |
| CC(=O)NS(=O)(=O)c1ccccc1 | inactive |
| Cc1nc2ccc(S(=O)(=O)NC(C(=O)NCc3ccccc3Cl)C(C)C)cc2s1 (configuration not stated) | inactive |
| O=C(Oc1ccc(-c2nc(-c3ccccn3)no2)cc1)c1ccccc1 | 0.301 µM (active) |
| CC(=O)N/C(=C/c1ccc(OC(F)F)cc1)C(=O)O | inactive |
| Cc1cccc(OCCSc2nc3ccccc3n2CC(=O)N2CCCCC2)c1C | inactive |
| O=C(CN1CCN(C2CCS(=O)(=O)C2)CC1)N1N=C(c2ccc(Cl)cc2)CC1c1ccco1 (configuration not stated) | inactive |
| FC(F)(F)Oc1ccc(-c2cn3cccnc3n2)cc1 | 6.01 µM (active) |
| O=C(Nc1cccc(O)c1)c1ccc(C(=O)c2ccccc2)o1 | 6.75 µM (active) |
| COc1cc(Nc2nc3ccc(Cl)cc3n3cnnc23)cc(OC)c1OC | inactive |
| Cc1ccc(C)c(NC(=O)Cn2ccn(-c3ccc(F)cc3)c(=O)c2=O)c1 | inactive |
| O=C(CN1CCCCCC1)Nc1c(Cl)cc(Cl)cc1Cl | 15.1 µM (active) |
| COCc1nnc(NC(=O)c2ccc3c(c2)OCO3)s1 | 23.9 µM (active) |
| COc1ccc(CN(C)Cc2nc3cc(OC)c(OC)cc3c(=O)[nH]2)c(OC)c1 | inactive |
| C[C@H](NC(=O)c1[nH]cnc1C(=O)Nc1nccs1)c1ccccc1 | inactive |
| Cn1cc[n+](C)c1COc1ccc(C=O)cc1 | inactive |
| CN1CCN(S(=O)(=O)c2cccc(C(=O)Nc3sccc3C#N)c2)CC1 | inactive |
